According to the supplement of paper PMC10105736:
Unmarked numbers belong to inactive results.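 How the source made its calls: active = MAPPIT score above the 99th percentile of random reference set scores in the same batch; inactive = at or below it.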

What was measured:
Experiment in all cases: MAPPIT interaction score (arbitrary units); higher = stronger binary interaction signal, active = hit call of the paper
[1] = target: Zif; conditions: MAPPIT configuration: N-N; pair source set: screen_2
[2] = target: Zpr1; conditions: MAPPIT configuration: N-N; pair source set: Finley_Y2H
[3] = target: sinah; conditions: MAPPIT configuration: N-N; pair source set: Lit-BS-16
[4] = target: abs; conditions: MAPPIT configuration: N-N; pair source set: DPIM
[5] = target: alrm; conditions: MAPPIT configuration: N-N; pair source set: DPIM
[6] = target: bcd; conditions: MAPPIT configuration: N-N; pair source set: Lit-BM-16
[7] = target: brat; conditions: MAPPIT configuration: N-N; pair source set: Lit-BM-16
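Further: HEK293T cells with Epo stimulation, STAT-responsive firefly luciferase reporter, fold induction versus unstimulated cells divided by the larger fold induction of two negative controls lacking either bait or prey.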

B1: eIF4E1 (protein)
chain: MQSDFHRMKNFANPKSMFKTSAPSTEQGRPEPPTSAAAPAEAKDVKPKEDPQETGEPAGNTATTTAPAGDDAVRTEHLYKHPLMNVWTLWYLENDRSKSWEDMQNEITSFDTVEDFWSLYNHIKPPSEIKLGSDYSLFKKNIRPMWEDAANKQGGRWVITLNKSSKTDLDNLWLDVLLCLIGEAFDHSDQICGAVINIRGKSNKISIWTADGNNEEAALEIGHKLRDALRLGRNNSLQYQLHKDTMVKQGSNVKSIYTL
**Q.** Which MAPPIT interaction score [1] does the source give for B1 here?
**A.** Its MAPPIT interaction score is -0.101.

B2: esn (protein)
chain: MQQAPQQQQHPHPPSSSYYTQTESELLQIEAGGTGLTFASHSQRPESAISQVASTAHLDVPSAASSGSGGSAVSGGSGGAPESAGRFVSPLQRRHCQPPSHLPLNSVASPLRTASYKSAAAVAGHGFHHSHHQQLDFQRNSQSDDDSGCALEEYTWVPPGLRPDQVRLYFSQLPDDKVPYVNSPGEKYRVKQLLHQLPPQDNEVRYCHSLSDEERKELRIFSAQRKREALGRGAVRLLSDERPCKGCEEPLSGGDIVVFAQRLGAQLCWHPGCFVCSVCKELLVDLIYFQRDGNLYCGRHHAETQKPRCSACDEIIFSDECTEAEGRTWHMKHFACQECEHQLGGQRYIMREGKPYCLACFDTMFAEYCDYCGEVIGVDQGQMSHDGQHWHATDQCFSCCTCRCSLLGRPFLPRRGTIYCSIACSKGEPPTPSDTSSGPQLRPTHRASTSSQIAKSPRRGGERERDPGRKAHHGHPKATGSAGDLLERQERQRMEAAGVADLLLGGGVPGMPRPAHPPPIDLTELGISLDNICAGDKSIFGDTQTLTNSMPDMLLSKADDSHSYQSIDKINLNSPSNSDLTQSTQELANELELDNEPVRELPHDGYEQLFANNRNQEHPAEQYDDEQLDNRPMKEVRFHSVQDTMSRSKSYTDNSNARRRRRRRNQSRSSSEMQINQTNLRLHNAQTQVGTTPLNLLNNLDNCDVASICSTCSSSSSSDMDDYVYRLPARKHYGGVRVAYVPNDALAYERKKKMAQDSSLAPGAGNASVGGAPAIMHESKNCTIS
**Q.** For B2, which MAPPIT interaction score [2] is on record?
**A.** The MAPPIT interaction score was 0.202.

**Q.** What about the MAPPIT interaction score [3] of the same binder?
**A.** The MAPPIT interaction score was 3.43 (active).

B3: mtTFB2 (protein)
chain: MLPLRCSWSFARANYSTKKELVTRYSGDFPEKLLNRKQKVPTHMYIANSEAAARINQYLEPHFQSSGCDTVMELNSGAGYFTRHLLDRESQFRRIILLESMDHFMPKIQELHTLYPERVKVRQGDFVNLWKLVYMDKMDGGSRVADLLSDVPQKAFTDDINMLVFGAVGSYPFFKHLINSLIFQTSLFNLGRCEMILAMPPPIYIHLTCNNEIGYLIYRSTSVLFQILFEHKFIAKVPREDFLPQQMAYSPTKSSKLGKVQSINPEYLYLVKFTPRRNLHELCQSQDLPALWFFIKQNYVSRRNRIIPNLEKWVPGCGPRLIINPKSSESVTPIYPDELPKKLPQYSCQSTTMSTRNYYPGINIYTQFGDLLPSQILTLFSQFRQWPEYGESSFLASLENALLKLETANDEPNLEDGVTLPEEDDAEADEIIEEESPVPATTPVKRRRKASS
**Q.** Which MAPPIT interaction score [4] does the source give for B3 here?
**A.** Its MAPPIT interaction score is 2.

B4: sun (protein)
chain: MTAWRAAGITYIQYSNIAARILRESLKTGLRADAAKRDASHVKFTPWANGKPAQRQTQSES
**Q.** With B4 as the binder, how does the MAPPIT interaction score [5] read?
**A.** Its MAPPIT interaction score is -0.31.

B5: Bin1 (protein)
chain: MANVESMIVEEKTQVKQIDREKTCPMLLRVFCSTGRHHSVSEYMFGNVPTNELQIYTWQDATLHELTSLVRDVNPDTRKKGTYFDFAVVYPNFRSNHFQMREIGVTCTGQKGIDDNKTLAQAKFSIGDFLDISITPPNRLPPTARRQRPY
**Q.** How did the MAPPIT interaction score [6] turn out when B5 was run?
**A.** The MAPPIT interaction score was -0.341.

B6: nos (protein)
chain: MSQHFTSIFENLRFVTIKRSTNAQQQQQQQQQQLQQQQQQLQQQKAQTQQQNSRKIKTQATPTLNGNGLLSGNPNGGGGDSSPSHEVDHPGGAQGAQAAGGLPSSSGTPLRHHKRASISTASPPIRERRGTNTSIVVELDGSGSGSGSGGGGVGVGQGAGCPPSGSCTASGKSSRELSPSPKNQQQPRKMSQDYRSRAGSFMHLDDEGRSLLMRKPMRLKNIEGRPEVYDTLHCKGREILSCSKATCTSSIMNIGNAAVEARKSDLILEHAKDFLEQYFTSIKRTSSTAHETRWKQVRQSIETTGHYQLTETELIYGAKLAWRNSSRCIGRIQWSKLQVFDCRYVTTTSGMFEAICNHIKYATNKGNLRSAITIFPQRTDAKHDYRIWNNQLISYAGYKQADGKIIGDPMNVEFTEVCTKLGWKSKGSEWDILPLVVSANGHDPDYFDYPPELILEVPLTHPKFEWFSDLGLRWYALPAVSSMLFDVGGIQFTATTFSGWYMSTEIGSRNLCDTNRRNMLETVALKMQLDTRTPTSLWKDKAVVEMNIAVLHSYQSRNVTIVDHHTASESFMKHFENESKLRNGCPADWIWIVPPLSGSITPVFHQEMALYYLKPSFEYQDPAWRTHVWKKGRGESKGKKPRRKFNFKQIARAVKFTSKLFGRALSKRIKATVLYATETGKSEQYAKQLCELLGHAFNAQIYCMSDYDISSIEHEALLIVVASTFGNGDPPENGELFSQELYAMRVQESSEHGLQDSSIGSSKSFMKASSRQEFMKLPLQQVKRIDRWDSLRGSTSDTFTEETFGPLSNVRFAVFALGSSAYPNFCAFGQYVDNILGELGGERLLRVAYGDEMCGQEQSFRKWAPEVFKLACETFCLDPEESLSDASLALQNDSLTVNTVRLVPSANKGSLDSSLSKYHNKKVHCCKAKAKPHNLTRLSEGAKTTMLLEICAPGLEYEPGDHVGIFPANRTELVDGLLNRLVGVDNPDEVLQLQLLKEKQTSNGIFKCWEPHDKIPPDTLRNLLARFFDLTTPPSRQLLTLLAGFCEDTADKERLELLVNDSSAYEDWRHWRLPHLLDVLEEFPSCRPPAPLLLAQLTPLQPRFYSISSSPRRVSDEIHLTVAIVKYRCEDGQGDERYGVCSNYLSGLRADDELFMFVRSALGFHLPSDRSRPIILIGPGTGIAPFRSFWQEFQVLSDLDPTAKLPKMWLFFGCRNRDVDLYAEEKAELQKDQILDRVFLALSREQAIPKTYVQDLIEQEFDSLYQLIVQERGHIYVCGDVTMAEHVYQTIRKCIAGKEQKSEAEVETFLLTLRDESRYHEDIFGITLRTAEIHTKSRATARIRMASQP
**Q.** How did the MAPPIT interaction score [7] turn out when B6 was run?
**A.** Its MAPPIT interaction score is -0.851.
